Sfp inh: qHTS Assay for Inhibitors of Bacillus subtilis Sfp phosphopantetheinyl transferase (PPTase) | 4'-phosphopantetheinyl transferase ffp (Bacillus subtilis), Q9F4F7 | Biochemical Sfp PPTase activity, qHTS | Potency, µM, for inactives: largest response in the series, negative = inhibition, hits mostly inhibitors | hit rate 3.5% among 310,000;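 also: the enzyme is Sfp with the accession as filed and its product quenches rhodamine fluorescence; 0% = enzyme reaction without inhibitor and -100% = no enzyme wells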
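Compounds were incubated with enzyme (final 15 nM) for 15 min at room temperature before substrate addition started the reaction. Fluorescence at 525 nm excitation, 598 nm emission was recorded immediately and after 30 minutes.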
VP16 counter: VP16 counterscreen qHTS for inhibitors of ROR gamma transcriptional activity. Drosophila S2 Gal4-VP16 UAS-luciferase, luminescence, 20 h. Potency, µM (highest dose often 53.6 µM), for inactives: at the highest dose activity, negative = inhibition, usual class: inhibitors. hit rate 3.5% among 310,000;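 also: Gal4-VP16 expression switched on by copper sulfate through the metallothionein promoter; nearly all actives have a fitted effect of over 50% in size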
PLK1 PBD block: qHTS for Inhibitors of PLK1-PDB (polo-like kinase 1 - polo-box domain): Primary Screen; Potency, µM, without a hit: max response, negative = inhibition, hits mostly inhibitors; hit rate 2.8% among 360,000; Plk1 PBD binding of FITC phosphopeptide, fluorescence polarization; Serine/threonine-protein kinase PLK1 (Homo sapiens), P53350; also: series mostly up to about 57 µM; nearly all actives have a fitted effect of over 65% in size
RORgamma inh: qHTS for inhibitors of ROR gamma transcriptional activity; AID 2551, 2010; hit rate 5.4% among 310,000; Potency, µM (highest dose often 53.6 µM), without a hit: top-dose activity change, negative = inhibition, usual class: inhibitors; Drosophila S2 Gal4-RORgamma UAS-luciferase reporter, 20 h; Nuclear receptor ROR-gamma (Mus musculus), P51450; also: nearly all actives have a fitted effect of over 60% in size
Target sequence (P51450 whole entry, looked up, the tested form may be a part): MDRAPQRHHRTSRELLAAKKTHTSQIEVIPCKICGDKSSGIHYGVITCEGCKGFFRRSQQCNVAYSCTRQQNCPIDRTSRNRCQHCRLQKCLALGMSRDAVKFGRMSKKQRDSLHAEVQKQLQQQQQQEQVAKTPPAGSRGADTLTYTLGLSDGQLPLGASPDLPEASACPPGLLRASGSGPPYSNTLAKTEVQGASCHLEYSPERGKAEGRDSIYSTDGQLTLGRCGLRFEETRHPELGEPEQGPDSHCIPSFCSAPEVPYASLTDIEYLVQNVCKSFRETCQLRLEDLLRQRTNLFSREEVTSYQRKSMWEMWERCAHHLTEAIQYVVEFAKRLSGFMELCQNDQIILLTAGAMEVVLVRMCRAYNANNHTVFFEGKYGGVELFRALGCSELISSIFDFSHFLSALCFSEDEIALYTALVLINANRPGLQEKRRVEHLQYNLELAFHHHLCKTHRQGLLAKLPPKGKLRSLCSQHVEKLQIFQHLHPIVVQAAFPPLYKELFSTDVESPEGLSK
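Schneider cells (Drosophila), stable Gal4 DBD–ROR gamma + UAS-luc; 1 hr cmpd preincubation; Cu2+ induction 700 uM final; 20 hr ambient; luminescence.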
ALDH1A1 block: qHTS Assay for Inhibitors of Aldehyde Dehydrogenase 1 (ALDH1A1); hit rate 7.3% among 220,000; Potency, µM (doses to about 75.3 µM), for the others: top-dose activity, negative = inhibition, hits mostly inhibitors; AID 1030, 2008; Aldehyde dehydrogenase 1A1 (Homo sapiens), P00352; Purified ALDH1A1, NADH fluorescence, propionaldehyde substrate; active = well fitted inhibition curve with a large enough effect, not every such curve was filed as active; inconclusive = small, poorly fitted or top-dose-only effect, or another doubt; inactive = no such curve, though single readings can be large or run the other way;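 also: plate controls were no enzyme wells and a reference inhibitor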
Active calls of the source: *; ? = inconclusive; · = not tested or not shown; [ ] = another dose, or the depositor's remark. Shown are actives, neighbours in structure and some others; about 12% of the full set was active somewhere. Unless noted, calls follow the shape of the dose curve; as a rule, active = well fitted curve in the direction sought with a large enough effect; inconclusive = small, poorly fitted or top-dose-only effect, or another doubt; inactive = no such curve, though single readings can be large; an effect the other way counts as inactive or inconclusive. Unless noted, % is scaled to controls: 0 for no effect and ±100 for the full control effect; potency is read from the fitted curve at half-maximal effect.

SMILES	Sfp inh	VP16 counter	PLK1 PBD block	RORgamma inh	ALDH1A1 block
Cc1nc(-n2[nH]c3c(c2=O)CCCC3)[nH]c(=O)c1Cc1ccccc1	0%	2.5µM*	8%	2.2µM*	?
COC(=O)c1ccc2nc(-c3ccc(C#N)cc3)c(Cc3cccc(F)c3)n2c1	·	·	-4%	·	·
CCCc1nc2ccccc2n1CCOc1ccccc1	6%	-6%	-15%	1%	-1%
COc1cc(Cl)cc(C(c2c(C(=O)O)[nH]c3ccccc23)c2c(C(=O)O)[nH]c3ccccc23)c1O	2%	-2%	24µM*	-3%	·
Cc1ccc2c(c1)C(=O)C(=O)N2CCCOc1ccccc1C	0%	2%	?	-4%	-3%
COc1ccc(NC(=S)Nc2cccnc2)c(OC)c1	-21%	-4%	-8%	-28%	?
Clc1ccc(N2CCN(/N=C/c3ccncc3)CC2)cc1	?	?	-4%	-1%	1%
O=C(NCc1ccccc1CN1CCCC1)c1ccc(S(=O)(=O)Nc2ccccc2)cc1	·	·	-10%	·	·
CCCCC1(C)OC(=O)C(=Cc2ccc(N(C)C)cc2)C(=O)O1 (configuration not stated)	16%	-9%	?	-4%	1.1µM*
Cc1ccc(C2C3=C(CC(C)(C)CC3=O)NC3=C2C(=O)c2ccccc23)cc1 (configuration not stated)	-17%	?	-6%	13%	-5%
CC(=O)c1ccc(NC(=S)NC(=O)/C=C/c2ccco2)cc1	-19%	?	0%	10%[1.91 µM]	·
Cc1ccc2[nH]c(=O)c(CN(Cc3cccnc3)Cc3nnnn3CCN3CCOCC3)cc2c1	8%	-3%	4.7µM*	11%	?
N#Cc1cccc(-c2nc(NCc3ccccc3)c3ccccc3n2)c1	16%	6%	·	40%	?
Cc1ccccc1/C=N/Nc1nc2ccccc2c(=O)n1O	32µM*	?	12µM*	7.1µM*	·
CCc1cccc(NC(=O)CSCc2nc3sc(C)c(C)c3c(=O)[nH]2)c1	·	·	-8%	·	·
CN(C(=O)c1ccc(Cl)cc1)c1ccc(OCC(=O)Nc2cc(C(=O)O)ccc2Cl)cc1	·	·	-3%	·	·
CCCCc1cc2c(cn1)=C(OC(=O)c1ccco1)C(C)(OC(=O)CC)C(=O)C=2 (configuration not stated)	-17%	·	·	·	2µM*
CCCCCn1nc(-c2ccccc2)c2nc3ccccc3nc21	11%	1%	21µM*	5%	13%
COc1ccc(Br)cc1/C=N/N1CCN(Cc2ccccc2Cl)CC1	12%	-1%	-7%	5%	·
Cc1ccc(NCc2nnc(SCC(=O)c3ccccc3)n2Cc2ccco2)c(C)c1	-13%	16%	-14%	35%	10µM*
CC(C)(C)c1ccc(S(=O)(=O)Nc2ccc3c(c2)COC3=O)cc1	1%	-4%	-11%	?	4.5µM*
O=C(OC[C@@H]1O[C@@](O)(COC(=O)c2cccnc2)[C@H](OC(=O)c2cccnc2)[C@H]1OC(=O)c1cccnc1)c1cccnc1	6%	6%	·	1%	5%
NS(=O)(=O)c1ccc(S(=O)(=O)N2CCCC(c3ccccc3)C2)cc1 (configuration not stated)	·	·	-11%	·	·
N#Cc1ccc(Oc2ccc(NC(=O)C3CC=CCC3C(=O)O)cc2)cc1 (configuration not stated)	7%	-10%	2%	2%	0.5µM*
CN(CCc1ccccn1)C(=O)CC1C(=O)NCCN1Cc1ccc(-c2ccccc2)cc1 (configuration not stated)	50µM*	?	-8%	?	?
SMILES	Sfp inh	VP16 counter	PLK1 PBD block	RORgamma inh	ALDH1A1 block
Cc1ccc(-n2c(C)cc(C(=O)COC(=O)c3ccc[nH]c3=O)c2C)cc1	3%	·	-5%	11µM*	14%
CCCCNC(=O)C1(C)CCN1C(=O)c1cc(C)n(C(C)(C)C)n1 (configuration not stated)	·	·	4%	·	·
CCN1CCN(C(=O)c2ccc3c(=O)n(CCC4=CCCCC4)c(=O)[nH]c3c2)CC1	10%	16%	-11%	?	?
N#Cc1ccc(CN2CCCC3(CCN(C(=O)c4cccc(F)c4)CC3)C2)cc1	13%	-1%	·	-14%	?
Cn1ncc(Cl)c1C(=O)N1CCN(c2ccc(Cl)c(Cl)c2)CC1	-8%	?	-13%	36%	·
CC(C)CN1C(=O)/C(=C/c2cccs2)NC1=S	11%	7.1µM*	0%	5µM*	2µM*
CCOC(=O)/C=C/C(=O)Nc1ccc(S(=O)(=O)N2CCCCCC2)cc1	0%	9%	-24%	-30%	3.5µM*
COc1cccc(/C=N/NC(=O)CNC(=O)C(c2ccccc2)c2ccccc2)c1O	1%	?	-7%	1.8µM*	·
COc1cc(NC(=O)c2ccc(Cl)cc2)c(OC)cc1NC(=O)CN1CCCCC1	8%	-5%	30µM*	-11%	?
COc1ccc(-c2nc(=S)[nH][nH]2)cc1	?	?	?	10µM*	13µM*
CN1OC[C@@H]2CN[C@H](c3cccc(Oc4ccccc4)c3)C[C@@H]21	·	·	-4%	·	·
CC(N)(C(=O)O)c1ccc(P(=O)(O)O)cc1 (configuration not stated)	0%	·	·	·	11%
c1ccc(-c2nnc3oc(-c4cccs4)nn23)cc1	·	·	-2%	·	·
COc1ccc(S(=O)(=O)C(C#N)c2nc3ccccc3nc2N2CCC(C)CC2)cc1 (configuration not stated)	?	5%	·	3%	18µM*
O=C(N/N=C\c1ccc(-c2ccc([N+](=O)[O-])cc2)o1)c1ccc2c(c1)OCO2	-11%	?	-3%	-37%	5%
O=C(O)c1ccccc1CSc1nnc2c(n1)[nH]c1ccccc12	56µM*	-20%	?	3%	-12%
O=C(Nc1cccc(S(=O)(=O)N2CCOCC2)c1)c1ccc2c(=O)n3c(nc2c1)CCCCC3	12%	-3%	1%	16%	5.6µM*
CCOC(=O)N1CCN(C(=O)CCCn2c(=O)[nH]c3ccccc3c2=O)CC1	20%	-4%	-8%	1%	-2%
CO[C@@H]1COC(=O)[C@H]2CCCN2C(=O)[C@@H](C)COC(=O)CCC[C@H]1C	26%	-9%[10 µM]	·	5%[10 µM]	10%[13.5 µM]
CC1(C)CC(=O)C=C(c2cccc(Br)c2)C1	·	·	27µM*	·	·
CCN(CC)S(=O)(=O)c1ccc(C(O)=C(C#N)c2nc3ccccc3n2C)cc1	·	·	-3%	·	·
